# Screens (PubChem BioAssay)
# Only some compounds are listed: those with a hit (about 12% of all), similar ones and a draw of the others.
# SARS PLpro yeast – blocks SARS-CoV papain-like protease in a yeast assay; S. cerevisiae expressing SARS-CoV PLpro, growth rescue; Potency, µM (titrated, usually from 32.9 µM), for inactives: at the top dose activity, positive = growth rescue, actives largely listed as activators; 0.19% of 330,000 active; AID 485353; calls by dose curve; further: 0% is about no effect; nearly all actives have a fitted effect of over 55% in size
# HCV inh – inhibitors of hepatitis C virus infection; Huh7.5.1 HCVcc-Cre infection, luciferase reporter, 44 h; Potency, µM (highest dose often 41.8 µM), for the others: at the top dose activity change, negative = inhibition, most hits filed as inhibitors; 3.4% of 340,000 active; further: on the % scale 0 is the no-effect control and ±100 the full control effect
#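 Reporter virus HCVcc-Cre (~0.5 moi) infects cells exposed to compound; seeding density 1,000 cells/well with 4 h settling beforehand. Luminescence, 15 sec read, taken 44 h post-infection following a 15 min RT substrate incubation.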
# NS1 function inh – blocks influenza NS1 protein function | AID 2326 | Potency, µM (highest dose often 46.1 µM), inactives show at the highest dose activity, positive = more growth | 0.4% of 270,000 active; calls by dose curve; further: actives are rising curves; nearly all actives have a fitted effect of over 50% in size
#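 Growth recovery, yeast-based: influenza A NS1 expressed in S. cerevisiae causes slow growth, and suppressors are detected by OD600. The parent strain without NS1 is used as positive control.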
# AMA1-RON2 inh – inhibitors of Plasmodium falciparum AMA1-RON2 interaction; AlphaScreen AMA1-biotinylated RON2 peptide binding; Potency, µM (doses to about 58.2 µM), without a hit: at the top dose activity change, negative = inhibition, hits mostly inhibitors; 0.2% of 360,000 active; AID 720542;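 further: 0% = vehicle wells and -100% = peptide control; nearly all actives have a fitted effect of over 45% in size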
#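 AMA1 (3D7) with his tag at 25 nM final met compounds first, then biotinylated RON2 peptide at 25 nM; detection used donor plus acceptor beads, 10 µg/mL apiece, read by AlphaScreen after 30 min at room temperature.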
# Pf growth 96h – inhibits malaria parasite growth, 96 h | P. falciparum luciferase reporter growth, 96 h | Potency, µM (highest dose often 28.7 µM), inactives show at the top dose activity change, negative = inhibition, actives largely listed as inhibitors | 6.9% of 320,000 active | AID 504834; further: on the % scale 0 is the no-effect control and ±100 the full control effect
#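 Delayed-death screen, second-generation endpoint: infected erythrocytes, 2% hematocrit, 0.05% parasitemia final; 96 hours at 37 C, 5% CO2; luciferase detection reagent; luminescence decrease equals reduced growth.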
# Pf growth 48h – inhibits P. falciparum growth in the first generation, 48 h; P. falciparum luciferase growth in erythrocytes, 48 h; Potency, µM (series often up to 28.7 µM), for the others: at the highest dose activity change, negative = inhibition, usual class: inhibitors; 5.9% of 310,000 active; further: on the % scale 0 is the no-effect control and ±100 the full control effect
#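 Growth was read as firefly luciferase luminescence after a 48 h, 37 C, 5% CO2 exposure of compounds to reporter-bearing P. falciparum cultures (0.1% parasitemia, 2% hematocrit final) in Albumax-supplemented RPMI 1640.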
# * = called active by the depositor; ? = inconclusive; . = no result shown; [ ] = another dose, or the depositor's remark. Unless noted, the call rests on the fitted dose curve; in most records, active means well fitted curve in the direction sought with a large enough effect; inconclusive means small, poorly fitted or top-dose-only effect, or another doubt; inactive means no such curve, though single readings can be large; an effect the other way counts as inactive or inconclusive. Potency means the concentration at half of the fitted maximal effect.
SMILES,SARS PLpro yeast,HCV inh,NS1 function inh,AMA1-RON2 inh,Pf growth 96h,Pf growth 48h
CC1(C)COCN1COC1CCCCC1,.,.,-3.5%,.,.,.
CCc1cc(C(=O)N2CCN(S(=O)(=O)c3cc(C)ccc3C)CC2)sc1C,-8.3%,?,.,-8.4%,?,13.1µM*
O=C(Cc1ccc(Cl)cc1)N1CCN(c2ccccc2)CC1,-0.6%,-3.6%,-34.7%,-3.9%,54.2%,2.3%[0.00184 µM]
CC1=Nc2ccccc2/C1=C\c1nc(-c2ccccc2)oc1O,-30.4%,?,5.4%,-11.4%,-16.1%,.
COc1ccc(Cn2nnc(C(=O)Nc3ccc(F)cc3)c2N)cc1,9.2%,-7.3%,-0.4%,11.5%,1.85µM*,16.3%
CCCN(C(=O)COC(=O)c1[nH]c(C)c(C(=O)OC)c1C)c1c(N)n(Cc2ccccc2)c(=O)[nH]c1=O,3.5%,?,.,-2.1%,?,14.7µM*
CC(C)(C)c1ccc(-c2noc(CNC(=O)c3ccco3)n2)cc1,-7.0%,-24.8%,-9.8%,-9.3%,2.0%,?
Clc1cc(Br)ccc1NCc1cccnc1,-8.4%,-4.1%,-54.3%,9.2%,-13.9%,0.0%
Cn1nnnc1Sc1ncnc2scc(-c3ccc(Cl)cc3)c12,-2.9%,.,.,.,3.7µM*,6.57µM*
O=C(CSc1ccc(-c2ccco2)nn1)c1cccc([N+](=O)[O-])c1,4.9%,-24.9%,27.3%,53.4%,13.1µM*,?
Cc1cccc(C(=O)OCC(=O)c2c(N)n(CC(C)C)c(=O)n(C)c2=O)c1[N+](=O)[O-],.,14.1µM*,.,3.1%,12.2%,2.5%
COc1ccc(C(=O)NC(=S)Nc2ccc(N3CCCC3)cc2)cc1,-0.6%,-19.8%,.,-3.9%,47.1%[5.75 µM],2.6%[5.75 µM]
Brc1cccc(Cn2c(-c3cncs3)nc3ccccc32)c1,4.1%,?,-4.9%,-10.9%,8.28µM*,10.4µM*
CCOc1ccccc1NC(=O)c1ccoc1C,-2.2%,6.31µM*,-48.6%,13.7%,.,-8.4%
OCCN1CCN(c2nc(-c3ccccc3O)nc3ccccc23)CC1,-4.8%,22.4µM*,-1.1%,2.5%,?,-17.2%
CCCCC1(C)NC(=O)c2c(C)sc(C(=O)OCC)c2N1 (stereo unspecified),-15.7%,?,12.8%,21.2%,8.28µM*,?
Cc1cc(CNC(=O)c2ccc3nc(Cc4ccccc4F)oc3c2)nn1C,10.0%,-0.5%,-17.9%,5.6%,2.08µM*,14.3%
Cc1cc(C)cc(N(C(=O)c2ccccn2)C(C(=O)NC2CCCCC2)c2cccs2)c1 (stereo unspecified),-0.5%,-2.7%,-3.3%,-2.2%,?,?
CCSc1ncc(/C=N/Nc2ccc(Cl)cc2)n1C,-33.4%,?,-102.4%,?,?,?
O=C(NN=C1c2ccccc2-c2ccccc21)c1ccccc1,6.5%,?,8.3%,94.8%,8.28µM*,-1.1%
Oc1ccccc1CNc1ccc(OC(F)(F)F)cc1,-2.6%,?,-6.4%,1.0%,?,?
CCOc1cc(CN2CCN(CCc3ccccc3)C(CCO)C2)ccc1OC (stereo unspecified),-0.1%,?,-2.0%,-7.8%,-17.8%,?
COc1ccc(N2CCN(C(=O)/C=C/[C@H]3O[C@@H](n4ccc(=O)[nH]c4=O)[C@H](O)[C@@H]3O)CC2)cc1,.,.,.,10.3%,.,.
CCCSc1nc(N2CCOCC2)c2c(c1C#N)CCCC2,-15.3%,11.2µM*,-4.1%,3.3%,3.1%,-26.1%
N/C(=N\NS(=O)(=O)c1ccccc1C(F)(F)F)c1ccccn1,0.8%,12.9%,2.3%,107.5%,33.3%,?
SMILES,SARS PLpro yeast,HCV inh,NS1 function inh,AMA1-RON2 inh,Pf growth 96h,Pf growth 48h
O=C(Nc1ccccc1N1CCCCC1)c1ncoc1-c1ccc(F)cc1,-0.6%,?,-4.6%,3.2%,.,3.29µM*
CN(CC(=O)Nc1n[nH]c(=S)s1)S(=O)(=O)c1cccc2cccnc12,3.2%,1.3%,9.0%,81.3%,5.22µM*,-4.7%
CCOC(=O)C1=C(COC(=O)c2ccc(Cl)cc2[N+](=O)[O-])NC(=O)NC1C (stereo unspecified),0.4%,-4.1%,.,6.8%,34.7%,18.7%
O=C1N=C(N2CCN(Cc3ccccc3)CC2)S/C1=C/c1cccs1,-0.8%,0.9%,0.7%,-21.2%,?,?
NC(=S)NN=C1c2ccccc2-c2ccccc21,-5.9%,6.31µM*,6.2%,40.9%,27.7%,?
COc1cc(-c2nnc(NC(=O)c3ccc(S(=O)(=O)N4CCOCC4)cc3)o2)cc(OC)c1OC,-0.1%,.,6.4%,.,14.2%,20.0%
N#Cc1cccc(C(=O)C(=O)N2CCN(c3ccccc3)CC2)c1,.,.,.,5.7%,.,.
COC(=O)CNC(c1ccccc1)c1cc(C)ccc1NS(=O)(=O)c1ccc(C)cc1 (stereo unspecified),-3.4%,6.31µM*,-19.2%,34.8%,13.1µM*,9.28µM*
CCC(C)[C@H]1COCCS(=O)(=O)N1Cc1ccccc1 (stereo partly specified),-2.8%,1.1%,-12.7%,0.0%,-4.1%,8.0%
CCNC(=O)C1CCCN(C(=O)c2ccc(OC)c(OC)c2)CC1 (stereo unspecified),.,.,.,3.8%,.,.
O=C(Nc1ccc2oc(-c3ccncc3)nc2c1)c1c(F)c(F)c(F)c(F)c1F,-0.1%,0.5%,7.4%,-20.3%,8.0%,7.5%
OCCC1CN(Cc2ccon2)CCN1CCc1ccccc1 (stereo unspecified),-0.9%,-0.6%,0.6%,-4.2%,13.1µM*,0.0%
O=C(NCC1CCCO1)C(=O)N/N=C/c1cc(Cl)ccc1O (stereo unspecified),0.3%,8.0%,-2.1%,11.2%,-7.5%,?
C/C(Cn1nnc([N+](=O)[O-])n1)=N\NC(=O)c1ccccc1,8.7%,?,-1.1%,36.9%,14.7µM*,?
CN(c1ccccc1)S(=O)(=O)c1cccc(NC(=O)CN2C(=O)NC3(CCCC3)C2=O)c1,2.9%,2.82µM*,.,-13.7%,?,-24.8%
CCOc1ccc(-n2cnc3scc(-c4ccc(OC)c(OC)c4)c3c2=O)cc1,2.6%,?,-0.8%,-22.2%,2.62µM*,?
COc1ccc(-c2cn[nH]c2-c2ccc(OCc3ccccc3)cc2O)cc1OC,-3.0%,?,4.2%,78.0%,0.8%,8.28µM*
CCOc1ccc(CCNC(=O)COn2nnc3ccc(S(=O)(=O)N4CCOCC4)cc32)cc1OCC,0.0%,?,.,-5.3%,9.28µM*,?
COc1ccc(OC)c(/C=N/N=C2\SCC(=O)N2Cc2ccco2)c1,-2.1%,?,6.0%,-11.5%,-0.8%,-6.6%
